Gal4-VP16 FLuc: Gal4-VP16 reporter inhibition counter-screen | AID 2546 | Drosophila S2 Gal4-VP16 UAS-luciferase, luminescence, 20 h | 310,000 tested, 3.5% active | Potency, µM (doses to about 53.6 µM), actives largely listed as inhibitors;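 note: Gal4-VP16 expression switched on by copper sulfate through the metallothionein promoter; nearly all actives have a fitted effect of over 50% in size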
B2AR arrestin: agonists driving beta-arrestin recruitment to human beta2-adrenergic receptor; Potency, µM (highest dose often 46.1 µM), hits mostly activators; beta-arrestin recruitment to beta2AR, cell-based reporter; 330,000 tested, 0.02% active; P07550; note: nearly all actives have a fitted effect of over 65% in size
TSHR antag: human thyrotropin receptor antagonism; P16473; TSHR-expressing cells, TSH-stimulated cAMP HTRF, 2 h; hits give low values; activity change, negative = inhibition, % at 11.5 µM; 330,000 tested, 0.2% active; AID 504810;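 active = activity change below a set negative limit, meaning inhibition stronger than a set level, cut at about -70% in these data; inconclusive = activity change between two set negative limits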
Target sequence (P16473 whole entry, looked up): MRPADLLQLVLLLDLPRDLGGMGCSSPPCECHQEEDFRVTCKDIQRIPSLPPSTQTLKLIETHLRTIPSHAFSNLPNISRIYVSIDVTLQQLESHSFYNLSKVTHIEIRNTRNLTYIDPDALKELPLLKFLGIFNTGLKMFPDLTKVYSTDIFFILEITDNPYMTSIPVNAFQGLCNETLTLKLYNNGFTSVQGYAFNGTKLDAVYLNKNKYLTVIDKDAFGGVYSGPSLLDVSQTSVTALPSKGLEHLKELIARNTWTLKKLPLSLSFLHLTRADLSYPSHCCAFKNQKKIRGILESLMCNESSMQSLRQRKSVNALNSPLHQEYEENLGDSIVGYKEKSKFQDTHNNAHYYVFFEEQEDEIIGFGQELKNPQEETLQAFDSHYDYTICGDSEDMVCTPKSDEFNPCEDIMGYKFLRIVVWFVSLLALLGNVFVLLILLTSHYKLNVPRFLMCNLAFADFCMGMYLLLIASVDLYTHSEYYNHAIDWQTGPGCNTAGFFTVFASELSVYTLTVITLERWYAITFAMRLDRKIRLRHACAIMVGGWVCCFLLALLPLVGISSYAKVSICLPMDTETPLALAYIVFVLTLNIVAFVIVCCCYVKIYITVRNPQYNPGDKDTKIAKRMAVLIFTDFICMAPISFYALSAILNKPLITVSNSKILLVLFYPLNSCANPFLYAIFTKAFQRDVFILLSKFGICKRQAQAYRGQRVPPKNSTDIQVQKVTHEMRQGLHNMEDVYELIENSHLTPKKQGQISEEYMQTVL
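Cell-based HTRF cAMP assay; TSHR cells + compound, TSH EC80 (4nM final), 2 h, 37 deg C. Lysis with anti-cAMP cryptate and cAMP-d2, 30 min RT, read 665/620 nm.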
RORgamma inh: blocks mouse ROR gamma transcriptional activity | P51450 | Drosophila S2 Gal4-RORgamma UAS-luciferase reporter, 20 h | Potency, µM (series often up to 53.6 µM), hits mostly inhibitors | 310,000 tested, 5.4% active; note: nearly all actives have a fitted effect of over 60% in size
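ROR gamma transcriptional activity was tracked as Gal4-UAS luciferase output in stably transfected Drosophila Schneider cells, with compound added 1 hr before 700 uM copper sulfate induction and a 20 hr ambient-temperature incubation.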
ELG1 repair inh: ELG1-dependent DNA repair inhibition. HEK293T ELG1-luciferase reporter, luminescence, 16 h; DNA damage induced by 5-fluorouridine. Potency, µM (titrated, usually from 46.1 µM), hits mostly inhibitors. 330,000 tested, 2.3% active; note: nearly all actives have a fitted effect of over 55% in size
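HEK293T cells expressing luciferase-tagged ELG1 (2,000/well) received 5-Fluorouridine plus compound or DMSO for 16 hr at 37 °C. Luciferase was read by ONE-Glo luminescence after 30 min at room temperature.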
A number is an active result; . = inactive; ? = inconclusive; / = no result given; ! = not confirmed by another sample; [ ] = remark or other dose. Compounds with a hit are over-represented: about 7.5% of the library has one in this group of screens. Unless noted, calls come from the whole dose curve; as a rule, active = well fitted curve in the direction sought with a large enough effect; inconclusive = small, poorly fitted or top-dose-only effect, or another doubt; inactive = no such curve, though single readings can be large; an effect the other way counts as inactive or inconclusive.

SMILES	Gal4-VP16 FLuc	B2AR arrestin	TSHR antag	RORgamma inh	ELG1 repair inh
C=CCn1c(C)cc(C(=O)COC(=O)COc2ccccc2C#N)c1C	.	.	.	.	?
CCc1ccc2c(CN(C)Cc3ccccc3OC)cc(=O)oc2c1	.	.	.	.	?
CC(=O)c1ccc(NC(=O)Nc2ncn(Cc3cccc(C)c3)n2)cc1	.	.	.	?	.
Cc1ccc(C(=O)Nc2ccc(N3CCN(C(=O)c4ccco4)CC3)cc2)cc1	.	.	.	.	?
C[C@H](NS(=O)(=O)c1ccccc1)C(=O)N1CCN(C(c2ccccc2)c2ccccc2)CC1	/	.	.	/	25.9µM
Cc1ccc(C(=O)NC(=S)Nc2ccccc2N2CCOCC2)cc1C	7.94µM	.	.	4.47µM	.
Cc1ccc(NC(=O)c2cc(=O)c3ccccc3o2)cc1S(=O)(=O)N1CCOCC1	.	.	.	.	23µM
Cc1ccc(N=Nc2ccc(O)cc2)c(Br)c1	?	.	.	2.82µM	?
COc1cccc(C(=O)C2CCCN(C(=O)c3cccc(C#CC(C)(C)O)c3)C2)c1 (stereo unspecified)	.	.	.	.	16.4µM
O=C(CSc1nc2nc3c(cc2c(=O)n1-c1ccccc1)CCCC3)Nc1cccc2ccccc12	.	.	.	.	?
COc1c(N2C[C@@H]3CCCN[C@H]3C2)c(F)cc2c(=O)c(C(=O)O)cn(C3CC3)c12	.	/	/	.	/
CS(=O)(=O)c1nc(-c2ccc(F)cc2)cc(C(F)(F)F)n1	4.47µM	.	.	2.51µM	?
Cc1cccc(N2C(=O)c3cccc4c(N5CCCCC5)c([N+](=O)[O-])cc(c34)C2=O)c1C	.	.	.	.	.
C/C=C\C[C@H](C)[C@H](O)[C@H]1C(=O)N[C@@H](CC)C(=O)N(C)CC(=O)N(C)[C@@H](CC(C)C)C(=O)N[C@@H](C(C)C)C(=O)N(C)[C@@H](CC(C)C)C(=O)N[C@@H](C)C(=O)N[C@@H](C)C(=O)N(C)[C@@H](CC(C)C)C(=O)N(C)[C@@H](CC(C)C)C(=O)N(C)[C@@H](C(C)C)C(=O)N1C	.	/	/	.	/
CC1CCN(c2ccc3nnc(CCC(=O)Nc4ccc(F)cc4)n3n2)CC1	.	.	.	.	.
COc1ccc2cc(C[C@@H]3CC[C@@H](CNC(N)=O)O3)ccc2c1	/	.	.	/	?
O=C(O)c1ccccc1NC(=O)c1cc(-c2ccccc2)nc2ccccc12	.	.	.	?	.
COC(=O)[C@@]1(Cc2ccc(OC)cc2)[C@@H]2C(=CC(=O)[C@H]2CC(=O)C(=O)N(C)C)CN1C(=O)c1ccccc1	?	.	.	?	9.2µM
Cc1cc(NC(=O)CCCS(=O)(=O)c2nc(-c3cccs3)cc(C(F)(F)F)n2)no1	0.891µM	.	.	5.62µM	?
CC(C)Oc1ccccc1OCCCOc1cccc2cccnc12	.	.	.	14.1µM	?
COc1cccc(NC(=S)NN=C2CCCCCC2)c1	?	?	.	12.6µM	?
Cc1ccc(C(=O)NNC2=NCCC2)cc1	18µM	.	.	10µM	.
CCC1CCCCN1C(=S)NC(=O)c1cccs1 (stereo unspecified)	1.1µM	.	.	0.71µM	.
S=c1[nH]nc(COc2ccc(Cl)cc2)n1C1CCCCC1	0.79µM	.	.	1.1µM	.
CCc1nnc(NC(=O)C2CCCN(S(=O)(=O)c3ccc(OC)cc3)C2)s1 (stereo unspecified)	.	.	.	.	?
SMILES	Gal4-VP16 FLuc	B2AR arrestin	TSHR antag	RORgamma inh	ELG1 repair inh
Cc1cccc(OCC(=O)Nc2ccccc2N2CCCCC2)c1C	/	.	.	/	.
Cc1ccc(NC(=O)c2cc(-c3cccs3)nc3ccccc23)nc1	.	.	.	.	?
CC(NC(=S)Nc1c(Cl)cccc1OC(F)F)C(C)(C)C (stereo unspecified)	11µM	.	.	13µM	.
O=C1CC(c2cccc(Oc3ccccc3)c2)NC(=O)N1 (stereo unspecified)	.	.	.	.	.
C=CCn1c(C(C)NC(=O)c2cccs2)n[nH]c1=S (stereo unspecified)	.	.	.	10µM	.
CCCn1c(N)c(C(=O)CSc2nnc(Cc3ccccc3)o2)c(=O)n(C)c1=O	?	.	.	?	5.8µM
CCNc1nc(NCC)n2c(SC(C(=O)Nc3cc(C)ccc3OC)c3ccccc3)nnc2n1 (stereo unspecified)	.	.	.	.	23.1µM
Cc1ccc(N2C(=O)C(Cl)=C(N3CCCCCC3)C2=O)c(C)c1	.	.	.	.	.
COCCN(CCOC)S(=O)(=O)c1ccc(C(=O)Nc2nnc(CSC)o2)cc1	13µM	.	.	5µM	.
C=CCC[C@H](Cc1ccc(F)cc1)C(=O)OC[C@@H](Cc1c[nH]c2ccccc12)NC(=O)[C@H](CC=C)CC(=O)NCCO	/	.	.	/	?
Cc1ccccc1C(=O)N/N=C/c1ccc(Sc2ccccn2)o1	.	.	.	.	.
CCCCOc1cccc(C2/C(=C(/O)c3ccc4c(c3)CC(C)O4)C(=O)C(=O)N2CCN2CCOCC2)c1 (stereo unspecified)	.	.	.	?	.
CN1CCN(C(=S)Nc2cccc(S(=O)(=O)N(C)C)c2)CC1	.[10 µM]	.	.	.	.
O=C(NC(=S)N1CCCC1)c1cccc([N+](=O)[O-])c1	0.71µM	.	.	2µM	.
CC[C@H](C)[C@H](NC(=O)[C@H](CCC(=O)O)NC(=O)[C@H](CO)NC(=O)[C@@H](NC(=O)[C@@H](N)CO)C(C)C)C(=O)N[C@@H](CCC(N)=O)C(=O)N[C@@H](CC(C)C)C(=O)N[C@@H](CCSC)C(=O)N[C@@H](Cc1cnc[nH]1)C(=O)N[C@@H](CC(N)=O)C(=O)N[C@@H](CC(C)C)C(=O)NCC(=O)N[C@@H](CCCCN)C(=O)N[C@@H](Cc1cnc[nH]1)C(=O)N[C@@H](CC(C)C)C(=O)N[C@@H](CC(N)=O)C(=O)N[C@@H](CO)C(=O)N[C@@H](CCSC)C(=O)N[C@@H](CCC(=O)O)C(=O)N[C@@H](CCCNC(=N)N)C(=O)N[C@H](C(=O)N[C@@H](CCC(=O)O)C(=O)N[C@@H](Cc1c[nH]c2ccccc12)C(=O)N[C@@H](CC(C)C)C(=O)N[C@@H](CCCNC(=N)N)C(=O)N[C@@H](CCCCN)C(=O)N[C@@H](CCCCN)C(=O)N[C@@H](CC(C)C)C(=O)N[C@@H](CCC(N)=O)C(=O)N[C@@H](CC(=O)O)C(=O)N[C@H](C(=O)N[C@@H](Cc1cnc[nH]1)C(=O)N[C@@H](CC(N)=O)C(=O)N[C@@H](Cc1ccccc1)C(=O)N[C@H](C(=O)N[C@@H](C)C(=O)N[C@@H](CC(C)C)C(=O)NCC(=O)O)C(C)C)C(C)C)C(C)C	.	/	/	.	/
COc1ccc(C(=O)OC(C)C(=O)Nc2cc(C(F)(F)F)ccc2Cl)c(OC)c1OC (stereo unspecified)	?	.	.	.	21µM
CCOc1ccc(-n2c(-c3ccc(Br)cc3)c[n+]3c2CCCCC3)cc1	22.4µM	.	.	?	?
Cc1ccccc1C(=O)N1CCC(C(=O)Nc2ccccc2N2CCCC2)CC1	/	.	.	/	?
COc1ccc(N2CCN(C(=S)Nc3cc(C)ccc3C)CC2)cc1	.	.	.	2µM	.
FC(F)(F)c1ccccc1NC(=S)N1CCN(c2ccccn2)CC1	.	.	.	?	?
CN1Cc2sc(NC(=S)NC(=O)c3ccccc3)c(C#N)c2CC1(C)C	?	.	.	3.16µM	?
CN(C)c1ccc(-c2nc3ccccc3c(=O)[nH]2)cc1	?	.	.	5.62µM	?
Cc1noc(C)c1-c1ccc2ncnc(NCc3ccc4c(c3)OCO4)c2c1	.	/	/	.	/
CN1CCN(CCCN2c3ccccc3Sc3ccc(C(F)(F)F)cc32)CC1	14.1µM!	.	.	?	.
COc1ccc(NC(=S)Nc2ccccc2F)c(OC)c1	.	.	.	11µM	.
Cc1ccsc1/C=N/NC(=O)Cc1ccc(Cl)cc1	.	.	.	.	.
CC(C)CC(=O)Nc1ccccc1N1CCCC1	.	.	.	.	.
CCN(CC(=O)Nc1cccc(OC)c1)C(=O)c1cnc(Cl)c(Cl)c1	.	.	.	.	.
COc1cc(S(=O)(=O)Nc2cccnc2)ccc1Cl	.	.	.	?	.
Cc1[nH]c2ccc(-c3n[nH]c(=S)n3-c3ccccc3)cc2c1C	?	.	.	7.9µM	.

Source: PubChem BioAssay (National Center for Advancing Translational Sciences (NCATS))
